Unmarked numbers belong to inactive results.
Tested on: Vero E6 infected with SARS-CoV-2
Test: SARS-CoV-2 infection rate relative to infected DMSO; higher = more infection, active = 60 or less
Details: 24 h

SMILES	SARS-CoV-2 infection rate
N#CC(C#N)=Cc1ccc(O)c(O)c1 [tyrphostin-AG-18] (10 µM)	100%
O=C(Nc1ccncc1)C(=O)c1cn(Cc2ccc(Cl)cc2)c2ccccc12 [indibulin] (0.833333 µM)	124%
CC(CN1c2ccccc2Sc2ccccc21)N(C)C (stereo not given) [promethazine] (10 µM)	67.5%
CCC(N)C(O)c1ccc(O)c(O)c1 (stereo not given) [ethylnorepinephrine] (10 µM)	106%
CC(Cc1ccccc1)NCCC(c1ccccc1)c1ccccc1 (stereo not given) [prenylamine] (10 µM)	19.5% (active)
C=C1/C(=C\C=C2/CCC[C@]3(C)[C@@H]([C@H](C)/C=C/[C@@H](O)C4CC4)CC[C@@H]23)C[C@@H](O)C[C@@H]1O [calcipotriol] (10 µM)	103%
COc1cccc(Nc2ncnn3ccc(CN4CC[C@@H](N)[C@H](O)C4)c23)c1 (0.833333 µM)	112%
CCC(=O)c1ccc(OCC(O)CN2CCN(c3ccccc3)CC2)cc1 (stereo not given) [centpropazine] (10 µM)	93.5%
C[C@H](N[C@@H](CCc1ccccc1)C(=O)O)C(=O)N1CCC[C@H]1C(=O)O [enalaprilat] (10 µM)	107%
O=C(O[C@@H]1Cc2c(O)cc(O)cc2O[C@@H]1c1cc(O)c(O)c(O)c1)c1cc(O)c(O)c(O)c1 [epigallocatechin-gallate-(-)] (10 µM)	100%
Cc1nc2cnc3ccc(C#Cc4cccnc4)cc3c2n1-c1ccc(C(C)(C)C#N)cc1 (10 µM)	109%
CC(C)C(=O)c1c(C(C)C)nn2ccccc12 [ibudilast] (10 µM)	97%
CCOc1nc2c(N)ncnc2n1CC (10 µM)	88%
N[C@@]1(C(=O)O)CC[C@H]2[C@H](C(=O)O)[C@H]21 [eglumetad] (10 µM)	114%
O=C(Cc1ccccc1)Nc1nc2ccc(Cl)cc2c2nc(-c3ccco3)nn12 (10 µM)	110%
COC(=O)/C=C/C(=O)N[C@@H]1CC[C@@]2(O)[C@H]3Cc4ccc(O)c5c4[C@@]2(CCN3CC2CC2)[C@H]1O5 [beta-funaltrexamine] (10 µM)	99%
O=S1(=O)OC(c2ccc(O)cc2)(c2ccc(O)cc2)c2ccccc21 [phenolsulfonphthalein] (10 µM)	105%
O=c1ccc2ccc(OCCCCN3CCN(c4cccc5sccc45)CC3)cc2[nH]1 [brexpiprazole] (10 µM)	98.5%
NC1CCN(c2cccc(Cl)n2)CC1 (10 µM)	108%
CC(C)n1c(/C=C/[C@@H](O)C[C@@H](O)CC(=O)O)c(-c2ccc(F)cc2)c2ccccc21 [fluvastatin] (0.833333 µM)	115%

SMILES	SARS-CoV-2 infection rate
OCCOc1ccc(/C(=C(/CCCl)c2ccccc2)c2ccccc2)cc1 [ospemifene] (10 µM)	97.5%
C[C@@H]1COCCN1c1cc(=O)n2c(n1)N(Cc1cncc(Cl)c1)[C@H](C(F)(F)F)CC2 (0.833333 µM)	70%
Nc1ncnc2c1ncn2[C@@H]1O[C@H](CO)[C@@H](O)[C@H]1O [adenosine] (10 µM)	109%
O=C(O)CNC(=O)c1c(O)c2ccccc2n(Cc2ccccc2)c1=O (10 µM)	102%
CCC1(CC)C(=O)C=CNC1=O [pyrithyldione] (10 µM)	107%
CCOC(=O)c1ncn2c1CN(C)C(=O)c1cc(N=[N+]=[N-])ccc1-2 (10 µM)	110%
CC(C)(C)c1nc(-c2cccc(NS(=O)(=O)c3c(F)cccc3F)c2F)c(-c2ccnc(N)n2)s1 [dabrafenib] (10 µM)	114%
CN1C(=O)CC(c2ccccc2)C1=O (stereo not given) [phensuximide] (10 µM)	112%
CCCn1c(=O)c2[nH]c(-c3cnn(Cc4cccc(C(F)(F)F)c4)c3)nc2n(CC)c1=O (10 µM)	103%
Oc1ccc2c(c1)CC[C@H](c1ccccc1)[C@@H]2c1ccc(OCCN2CCCC2)cc1 [lasofoxifene] (0.833333 µM)	97%
CO[C@H]1/C=C\C=C(/C)C(=O)NC2=CC(=O)C(NCCN(C)C)=C(C[C@@H](C)C[C@H](OC)[C@H](O)[C@@H](C)/C=C(\C)[C@@H]1OC(N)=O)C2=O [alvespimycin] (10 µM)	91%
c1ccc2cc(C3=NCCN3)ncc2c1 (10 µM)	102%
Nc1ncnc2c1c(-c1cnc3[nH]ccc3c1)nn2C1CCCC1 (10 µM)	114%
Cc1ccccc1N1CCN(CCc2nnc3n2CCCC3)CC1 [dapiprazole] (10 µM)	87.5%
NCC1CC(=O)N(Cc2ccccc2)C1 (stereo not given) [nebracetam] (10 µM)	102%
CC1/C=C/C=C/C=C/C=C/C=C/C=C/C=C/C(OC2O[C@H](C)[C@@H](O)[C@H](N)[C@@H]2O)CC(O)C(C(=O)O)C(O)CC(=O)CC(O)CC(O)CC(O)CC(=O)CCCC(=O)CC(=O)OC1C(C)CC(C)C(O)CC(=O)c1ccc(N)cc1 (stereo not given in full) [candicidin] (0.833333 µM)	100%
CC1(CN2CCC(n3c(=O)[nH]c4ccccc43)CC2)OCc2ccccc2-n2cccc21 (stereo not given) [zaldaride] (10 µM)	112%
CN(C)C(=N)NC(=N)N [metformin] (10 µM)	108%
COC(=O)C1=C(C)NC(C)=C(C(=O)O[C@H]2CCN(Cc3ccccc3)C2)[C@H]1c1cccc([N+](=O)[O-])c1 [barnidipine] (10 µM)	112%
O.O=[Si]=O.O=[Si]=O.O=[Si]=O.O=[Si]=O.[O]=[Mg].[O]=[Mg].[O]=[Mg] (10 µM)	104%

Reference: the supplement of paper PMC13380429
